Values joined by “and” are separate entries in the source; they are usually repeats but may differ in a detail not shown here. Identical values can stand only once. Some structures have more than one record in an assay (separate samples or runs), and their calls can disagree. Active and inactive are the calls of the source. Where a call stands in place of a potency, no number is given. Unless noted, the call rests on the fitted dose curve; in most records, active means well fitted curve in the direction sought with a large enough effect in the repeat runs; inconclusive means weak or mixed curves; inactive means no such curve, though single readings can be large; an effect the other way counts as inactive or inconclusive.
Legend:
[1] = qHTS assay to identify small molecule antagonists of the thyroid receptor (TR) signaling pathway - cell viability counter screen (AID 743064); further: nearly all actives have a fitted effect of over 50% in size; further: potency means the concentration at half of the fitted maximal effect
Summary of the method: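 Plate GH3.TRE-Luc cells; incubate 4 h at 37 °C; add compound, then T3 to 1 nM final; incubate 23.5 h; add CellTiter-Fluor; incubate 30 min at 37 °C, 5% CO2; read fluorescence.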

[2] = qHTS assay to identify small molecule antagonists of the estrogen receptor alpha (ER-alpha) signaling pathway - cell viability counter screen (AID 743074; calls by dose curve;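 further: HEK293 cells carrying ER-alpha-UAS-bla reporter stimulated with 17beta-estradiol; nearly all actives have a fitted effect of over 45% in size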)
[3] = target: Estrogen receptor (Homo sapiens) (UniProt P03372); assay: qHTS assay to identify small molecule agonists of the estrogen receptor alpha (ER-alpha) signaling pathway (AID 743075; calls by dose curve;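 further: HEK293 GripTite cells with ER-alpha and UAS-driven beta-lactamase reporter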; further: potency means the concentration at half of the fitted maximal effect)
[4] = target: Estrogen receptor (Homo sapiens) (UniProt P03372); assay: qHTS assay to identify small molecule agonists of the estrogen receptor alpha (ER-alpha) signaling pathway using the BG1 cell line (AID 743079); further: nearly all actives have a fitted effect of over 20% in size; further: potency means the concentration at half of the fitted maximal effect
[5] = qHTS assay to identify small molecule antagonists of the estrogen receptor alpha (ER-alpha) signaling pathway using the BG1 cell line (AID 743080; calls by dose curve;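 further: BG1 cells stimulated with 17beta-estradiol alongside compound; series mostly up to about 70 µM; nearly all actives have a fitted effect of over 25% in size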)
Summary of the method: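 BG1-Luc-4E2 cells (endogenous full-length ER-alpha, 4xERE luciferase) hormone-starved 5 days in charcoal-stripped FBS, plated 4,000/well for 24 h, then compound plus 17beta-estradiol for 21.5 h at 37 C; ONE-Glo luminescence read.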

[6] = qHTS assay to identify small molecule antagonists of the estrogen receptor alpha (ER-alpha) signaling pathway using the BG1 cell line - cell viability counter screen (AID 743081);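 further: compound given together with 17beta-estradiol as the ER stimulus; series mostly up to about 70 µM; nearly all actives have a fitted effect of over 45% in size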
[7] = target: Aromatase (Homo sapiens) (UniProt P11511); assay: qHTS assay to identify aromatase inhibitors (AID 743083); further: series mostly up to about 70 µM; nearly all actives have a fitted effect of over 55% in size
[8] = qHTS assay to identify aromatase inhibitors - cell viability counter screen (AID 743084);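 further: cells stimulated with testosterone during compound exposure; nearly all actives have a fitted effect of over 55% in size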; further: potency means the concentration at half of the fitted maximal effect
[9] = target: Aryl hydrocarbon receptor (Homo sapiens) (UniProt P35869); assay: qHTS assay to identify small molecule that activate the aryl hydrocarbon receptor (AhR) signaling pathway (AID 743085); further: nearly all actives have a fitted effect of over 15% in size; further: potency means the concentration at half of the fitted maximal effect;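 on activation: HG2L7.5c1 human HepG2 liver cells with stably integrated DRE-driven firefly reporter; series mostly up to about 70 µM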
Summary of the method: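 Steps: seed HepG2-AhR-luc cells; allow 5 h at 37C; pin-transfer test compound or vehicle; incubate 24 h at 37C; add viability dye (30 min, 37C) and read fluorescence; add luciferase substrate (30 min, RT) and read luminescence.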

[10] = target: Peroxisome proliferator-activated receptor gamma (Homo sapiens) (UniProt P37231); assay: qHTS assay to identify small molecule agonists of the peroxisome proliferator-activated receptor gamma (PPARg) signaling pathway (AID 743094; active means well fitted activation curve with a large enough effect in the signal ratio in the repeat runs, not every such curve was filed as active; inconclusive means weak or mixed curves, or effect the other way; inactive means no such curve, though single readings can be large or run the other way; the % refers to the signal ratio)
Summary of the method: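 GeneBLAzer PPARg UAS-bla HEK293H cells carrying a stably integrated beta-lactamase reporter were pre-incubated 5 h at 37C, then exposed to compounds in DMSO for 17 h at 37C; LiveBLAzer B/G FRET substrate was added for 1 h at room temperature and fluorescence read.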

[11] = target: Peroxisome proliferator-activated receptor gamma (Homo sapiens) (UniProt P37231); assay: qHTS assay to identify small molecule antagonists of the peroxisome proliferator-activated receptor gamma (PPARg) signaling pathway (AID 743191; calls by dose curve; further: series mostly up to about 63 µM; nearly all actives have a fitted effect of over 30% in size)
Summary of the method: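 Beta-lactamase reporter under UAS control in HEK293H PPARg-bla cells; compound treatment 17 h at 37C. Read-out: fluorescence intensity after 1 h room-temperature incubation with LiveBLAzer B/G FRET substrate.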

[12] = qHTS assay to identify small molecule antagonists of the peroxisome proliferator-activated receptor gamma (PPARg) signaling pathway - cell viability counter screen (AID 743194); further: nearly all actives have a fitted effect of over 55% in size
Summary of the method: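 Viability was measured as CellTiter-Glo luminescence in GeneBLAzer PPARg UAS-bla HEK293H cells. These cells had been exposed 17 h at 37 C to compounds together with rosiglitazone at 50 nM final, with the beta-lactamase readout taken in the same wells.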

[13] = qHTS assay for small molecule agonists of the antioxidant response element (ARE) signaling pathway - cell viability counter screen (AID 743203; calls by dose curve; further: nearly all actives have a fitted effect of over 55% in size; further: potency means the concentration at half of the fitted maximal effect)
Summary of the method: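 CellSensor ARE-bla HepG2 cells, 2,000 per well, rested 5 hrs at 37C/5% CO2, then exposed to compound in DMSO for 16 hrs; viability read as CellTiter-Glo luminescence after 30 min at room temperature, in the reporter wells.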

[14] = qHTS assay for small molecule activators of the heat shock response signaling pathway - cell viability counter screen (AID 743209); further: nearly all actives have a fitted effect of over 50% in size
Summary of the method: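 CellSensor HSE-bla HeLa cells, plated overnight at 37 C/5% CO2, were exposed to compounds in DMSO for 5 h at 37 C. Viability was then read in the same wells by CellTiter-Glo luminescence after 30 min at room temperature.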

[15] = qHTS assay for small molecule activators of the heat shock response signaling pathway (AID 743210; active means well fitted activation curve with a large enough effect in the signal ratio in the repeat runs, with a control signal flat, not every such curve was filed as active; inconclusive means weak or mixed curves; the % refers to the signal ratio;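 further: HeLa cells with beta-lactamase reporter driven by heat shock elements; series mostly up to about 63 µM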)
Summary of the method: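 HeLa HSE-bla cells, overnight plating; cpd in DMSO 5 h, 37 C; LiveBLAzer B/G FRET substrate 2.5 h RT; fluorescence intensity read.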

[16] = qHTS assay to identify small molecule that activate the aryl hydrocarbon receptor (AhR) signaling pathway - cell viability counter screen (AID 743086);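 further: HepG2 liver cells carrying the AhR DRE luciferase reporter; series mostly up to about 70 µM; nearly all actives have a fitted effect of over 45% in size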
Summary of the method: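 Cytotoxicity counter screen: CellTiter-Fluor signal (30 min, 37 C) in 4000 HepG2 cells/well carrying the DRE-luciferase reporter, following 24 h compound exposure at 37 C.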

[17] = tested on: thyroid hormone receptor (rat, GH3 cells); assay: qHTS assay to identify small molecule agonists of the thyroid receptor (TR) signaling pathway (AID 743066; calls by dose curve)
[18] = target: Estrogen receptor (Homo sapiens) (UniProt P03372); assay: qHTS assay to identify small molecule antagonists of the estrogen receptor alpha (ER-alpha) signaling pathway (AID 743069; active means well fitted curve in the direction sought with a large enough effect in the signal ratio in the repeat runs, not every such curve was filed as active; inconclusive means weak or mixed curves, or effect the other way; inactive means no such curve, though single readings can be large or run the other way; the % refers to the signal ratio)
Summary of the method: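 ER-alpha-UAS-bla GripTite HEK293 line; 2% charcoal-stripped FBS overnight; plated, 4 hr 37C/5% CO2; cpd in DMSO + 17beta-estradiol, 18 hr 37C; LiveBLAzer B/G FRET substrate 2 hr RT; fluorescence intensity.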

[19] = qHTS assay for small molecule agonists of the antioxidant response element (ARE) signaling pathway (AID 743202; active means well fitted activation curve with a large enough effect in the signal ratio in the repeat runs, not every such curve was filed as active; inconclusive means weak or mixed curves, or effect the other way; inactive means no such curve, though single readings can be large or run the other way; the % refers to the signal ratio; further: potency means the concentration at half of the fitted maximal effect)
Summary of the method: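 Quantitative high-throughput format in HepG2 cells bearing an integrated ARE-beta-lactamase reporter. Compound exposure lasted 16 h at 37 C, and fluorescence was read 2 h after adding LiveBLAzer B/G substrate at room temperature.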

[20] = qHTS assay to identify small molecule antagonists of the thyroid receptor (TR) signaling pathway (AID 743065)
Summary of the method: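 Antagonism measured as loss of luciferase signal in GH3 cells stably carrying a TRE-luciferase reporter, co-treated with compound and T3 (1 nM final) for 23.5 h at 37 C. Viability was read in the same well by CellTiter-Fluor.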

Sequence of Peroxisome proliferator-activated receptor gamma (Homo sapiens) (P37231 whole entry, looked up): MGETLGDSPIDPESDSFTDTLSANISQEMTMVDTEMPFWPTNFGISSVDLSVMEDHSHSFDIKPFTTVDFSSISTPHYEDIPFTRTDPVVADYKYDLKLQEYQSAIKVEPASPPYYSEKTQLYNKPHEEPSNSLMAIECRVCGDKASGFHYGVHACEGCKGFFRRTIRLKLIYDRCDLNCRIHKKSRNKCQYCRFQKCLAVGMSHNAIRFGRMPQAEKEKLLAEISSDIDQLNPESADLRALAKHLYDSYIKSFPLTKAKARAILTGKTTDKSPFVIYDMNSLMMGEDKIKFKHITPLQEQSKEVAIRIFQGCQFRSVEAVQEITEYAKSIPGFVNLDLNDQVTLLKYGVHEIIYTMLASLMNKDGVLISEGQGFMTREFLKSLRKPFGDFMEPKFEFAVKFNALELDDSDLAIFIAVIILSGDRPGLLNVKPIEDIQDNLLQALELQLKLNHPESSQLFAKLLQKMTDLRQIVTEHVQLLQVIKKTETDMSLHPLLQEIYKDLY
Sequence of Aryl hydrocarbon receptor (Homo sapiens) (P35869 whole entry, looked up): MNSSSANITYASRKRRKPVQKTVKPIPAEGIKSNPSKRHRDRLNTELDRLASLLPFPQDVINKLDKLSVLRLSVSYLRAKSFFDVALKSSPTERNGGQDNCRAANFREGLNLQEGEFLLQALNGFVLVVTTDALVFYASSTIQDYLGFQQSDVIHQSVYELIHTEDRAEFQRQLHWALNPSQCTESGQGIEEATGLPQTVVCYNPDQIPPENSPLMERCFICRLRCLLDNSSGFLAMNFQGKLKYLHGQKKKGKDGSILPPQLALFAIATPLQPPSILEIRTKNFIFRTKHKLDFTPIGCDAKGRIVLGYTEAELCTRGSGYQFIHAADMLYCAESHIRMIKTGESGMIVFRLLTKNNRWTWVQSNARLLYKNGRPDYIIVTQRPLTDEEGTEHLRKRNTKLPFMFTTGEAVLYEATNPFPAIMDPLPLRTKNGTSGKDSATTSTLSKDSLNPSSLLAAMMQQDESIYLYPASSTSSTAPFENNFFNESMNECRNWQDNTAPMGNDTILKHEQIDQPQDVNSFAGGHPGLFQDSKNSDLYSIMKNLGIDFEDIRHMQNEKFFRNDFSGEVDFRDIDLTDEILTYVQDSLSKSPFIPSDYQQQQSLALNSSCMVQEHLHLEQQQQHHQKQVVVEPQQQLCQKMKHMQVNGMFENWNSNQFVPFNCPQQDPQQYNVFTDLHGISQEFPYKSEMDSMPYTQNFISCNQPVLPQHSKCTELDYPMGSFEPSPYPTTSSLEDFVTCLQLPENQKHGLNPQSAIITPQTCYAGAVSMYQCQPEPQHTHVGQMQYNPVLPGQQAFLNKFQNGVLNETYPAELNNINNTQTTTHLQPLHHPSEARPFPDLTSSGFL
Sequence of Aromatase (Homo sapiens) (P11511 whole entry, looked up): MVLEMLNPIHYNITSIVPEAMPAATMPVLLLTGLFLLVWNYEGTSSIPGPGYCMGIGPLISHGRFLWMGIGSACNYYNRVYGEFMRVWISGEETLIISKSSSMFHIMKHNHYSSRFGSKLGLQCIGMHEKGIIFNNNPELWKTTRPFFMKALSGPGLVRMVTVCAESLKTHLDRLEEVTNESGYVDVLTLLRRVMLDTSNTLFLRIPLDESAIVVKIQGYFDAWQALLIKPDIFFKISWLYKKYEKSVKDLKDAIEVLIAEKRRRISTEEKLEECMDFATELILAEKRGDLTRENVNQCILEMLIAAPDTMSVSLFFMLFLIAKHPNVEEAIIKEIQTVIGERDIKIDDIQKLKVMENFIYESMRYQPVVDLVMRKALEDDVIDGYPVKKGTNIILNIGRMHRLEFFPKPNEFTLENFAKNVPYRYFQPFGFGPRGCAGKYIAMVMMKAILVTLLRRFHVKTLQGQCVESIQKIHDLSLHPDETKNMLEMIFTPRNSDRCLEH
Sequence of Estrogen receptor (Homo sapiens) (P03372 whole entry, looked up): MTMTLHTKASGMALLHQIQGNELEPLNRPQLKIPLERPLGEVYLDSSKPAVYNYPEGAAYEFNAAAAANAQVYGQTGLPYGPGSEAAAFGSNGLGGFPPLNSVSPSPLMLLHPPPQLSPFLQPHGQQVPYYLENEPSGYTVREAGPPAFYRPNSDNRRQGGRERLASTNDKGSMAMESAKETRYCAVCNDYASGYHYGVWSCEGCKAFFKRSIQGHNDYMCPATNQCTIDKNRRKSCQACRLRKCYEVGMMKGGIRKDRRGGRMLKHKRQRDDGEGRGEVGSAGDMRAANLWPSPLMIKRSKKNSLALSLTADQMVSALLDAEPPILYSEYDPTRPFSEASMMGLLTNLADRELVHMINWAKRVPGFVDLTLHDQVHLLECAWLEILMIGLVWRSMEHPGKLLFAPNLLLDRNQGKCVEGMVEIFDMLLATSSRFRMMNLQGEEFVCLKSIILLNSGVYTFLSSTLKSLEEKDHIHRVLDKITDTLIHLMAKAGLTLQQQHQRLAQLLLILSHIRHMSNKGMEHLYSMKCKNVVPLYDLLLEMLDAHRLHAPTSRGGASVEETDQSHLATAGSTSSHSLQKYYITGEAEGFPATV

## Nc1ccc(Nc2ccccc2)cc1
[1]
  Potency: 60.4 µM (active) and 30.6 µM (active) and 34.4 µM (active)
[2]
  Potency: inactive
[3]
  Potency: inactive
[4]
  Potency: inactive
[5]
  Potency: inactive
[6]
  Potency: inactive
[7]
  Potency: inactive
[8]
  Potency: 61.1 µM (active) and inactive
[9]
  Potency: inactive
[10]
  Potency: inactive
[11]
  Potency: inactive
[12]
  Potency: inactive
[13]
  Potency: inactive
[14]
  Potency: inactive
[15]
  Potency: inactive

## CC(C)Oc1ccc2c(=O)c(-c3ccccc3)coc2c1
[6]
  Potency: inactive
[7]
  Potency: inactive
[8]
  Potency: inactive
[9]
  Potency: 2.11 µM (active) and 4.73 µM (active)
[16]
  Potency: inactive
[10]
  Potency: inactive
[11]
  Potency: inactive
[14]
  Potency: inactive
[15]
  Potency: inactive

## C#C[C@]1(O)CC[C@H]2[C@@H]3CCc4cc(OC)ccc4[C@H]3CC[C@@]21C
[1]
  Potency: inactive
[17]
  Potency: inactive
[2]
  Potency: inactive
[3]
  Potency: 19 nM [inconclusive] (active) and 30.9 nM [inconclusive] (active)
[4]
  Potency: 1.5 nM (active) and 0.8 nM (active)
[5]
  Potency: inactive
[6]
  Potency: inactive
[8]
  Potency: inactive
[9]
  Potency: inactive
[10]
  Potency: inactive
[13]
  Potency: inactive
[14]
  Potency: inactive
[15]
  Potency: inactive

## CN(C)CCN(Cc1cccs1)c1ccccn1
[1]
  Potency: inactive
[17]
  Potency: inactive
[18]
  Potency: inactive
[2]
  Potency: inactive
[3]
  Potency: inactive
[4]
  Potency: inactive
[5]
  Potency: inactive
[6]
  Potency: inactive
[10]
  Potency: inactive
[11]
  Potency: inactive
[12]
  Potency: inactive
[19]
  Potency: inactive
[13]
  Potency: inactive
[14]
  Potency: inactive
[15]
  Potency: inactive

## Brc1cc(Oc2cc(Br)c(Br)c(Br)c2Br)c(Br)c(Br)c1Br
[1]
  Potency: inactive
[17]
  Potency: inactive
[2]
  Potency: inactive
[6]
  Potency: inactive
[7]
  Potency: inactive
[8]
  Potency: inactive
[9]
  Potency: inactive
[16]
  Potency: inactive
[10]
  Potency: inactive
[11]
  Potency: inactive
[12]
  Potency: inactive
[14]
  Potency: inactive
[15]
  Potency: inactive

## C/C=C/C(=O)O
[1]
  Potency: inactive
[20]
  Potency: inactive
[17]
  Potency: inactive
[2]
  Potency: inactive
[6]
  Potency: inactive
[16]
  Potency: inactive
[19]
  Potency: inactive
[14]
  Potency: inactive
[15]
  Potency: inactive

## Cn1cnc([N+](=O)[O-])c1Sc1ncnc2nc[nH]c12
[1]
  Potency: inactive
[17]
  Potency: inactive
[18]
  Potency: inactive
[2]
  Potency: inactive
[3]
  Potency: inactive
[4]
  Potency: inactive
[6]
  Potency: inactive
[7]
  Potency: inactive
[8]
  Potency: inactive
[9]
  Potency: inactive and 19.2 µM (active)
[10]
  Potency: inactive
[19]
  Potency: 8.41 µM (active)
[13]
  Potency: 0.382 µM (active)
[14]
  Potency: inactive

## OC[C@H]1O[C@@H]2O[C@H]3[C@H](O)[C@@H](O)[C@@H](O[C@H]4[C@H](O)[C@@H](O)[C@@H](O[C@H]5[C@H](O)[C@@H](O)[C@@H](O[C@H]6[C@H](O)[C@@H](O)[C@@H](O[C@H]7[C@H](O)[C@@H](O)[C@@H](O[C@H]8[C@H](O)[C@@H](O)[C@@H](O[C@H]1[C@H](O)[C@H]2O)O[C@@H]8CO)O[C@@H]7CO)O[C@@H]6CO)O[C@@H]5CO)O[C@@H]4CO)O[C@@H]3CO
[1]
  Potency: inactive
[20]
  Potency: inactive
[17]
  Potency: inactive
[2]
  Potency: inactive
[6]
  Potency: inactive
[16]
  Potency: inactive
[12]
  Potency: inactive
[19]
  Potency: inactive
[14]
  Potency: inactive
[15]
  Potency: inactive

## Nc1ncnc2nc[nH]c12
[18]
  Potency: inactive
[2]
  Potency: inactive
[3]
  Potency: inactive
[4]
  Potency: inactive
[5]
  Potency: inactive
[6]
  Potency: inactive
[7]
  Potency: inactive
[8]
  Potency: inactive
[9]
  Potency: inactive
[10]
  Potency: inactive
[12]
  Potency: inactive
[19]
  Potency: inactive
[14]
  Potency: inactive
[15]
  Potency: inactive
